Values joined by “and” are separate entries in the source; they are usually repeats but may differ in a detail not shown here. Equal values may be shown once. Read-outs that look alike come from different tables or passages of the source.
Experiments:
[1] = system: SRPK3; details: concentration: 1 μM, replicates: in singlicate; n = 1
[2] = system: STK16; details: concentration: 1 μM, replicates: in singlicate, n = 1
[3] = system: STK33; details: concentration: 1 μM, replicates: in singlicate; n = 1
[4] = system: STK35; details: concentration: 1 μM, replicates: in singlicate, n = 1
[5] = system: STK36; details: concentration: 1 μM, replicates: in singlicate, n = 1
[6] = system: STK39; details: concentration: 1 μM, replicates: in singlicate, n = 1
[7] = system: SYK; details: concentration: 1 μM, replicates: in singlicate, n = 1
[8] = system: SgK110; details: concentration: 1 μM, replicates: in singlicate; n = 1
[9] = system: T1, TAK1; details: concentration: 1 μM, replicates: in singlicate, n = 1
T1 construct: gene MAP3K7

[10] = system: TAOK1; details: concentration: 1 μM, replicates: in singlicate, n = 1
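Further: KINOMEscan kinase panel screen.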

Row | Structure (SMILES) | %Inh [1] [%] | %Inh [2] [%] | %Inh [3] [%] | %Inh [4] [%] | %Inh [5] [%] | %Inh [6] [%] | %Inh [7] [%] | %Inh [8] [%] | %Inh [9] [%] | %Inh [10] [%] | %Inh ([2]; 1 µM) | %Inh ([4]; 1 µM) | %Inh ([5]; 1 µM) | %Inh ([6]; 1 µM) | %Inh ([7]; 1 µM) | %Inh ([9]; 1 µM) | %Inh ([10]; 1 µM)
1 | Cc1nnc(-c2ccc3ncc(-c4ccc(S(C)=O)cc4)n3c2)o1 (stereo not shown) | 0 | 0 | 1 | 1 | 9 | 25 | 0 | 0 | 8 | 0 |  |  |  |  |  |  | 
2 | CCCCCc1nc2c(N)ncnc2n1CCCCC [SKF-97255] | 0 | 9 | 0 | 0 | 0 | 7 | 20 | 3 | 0 | 0 |  |  |  |  |  |  | 
3 | NS(=O)(=O)c1cccc(-c2ccc3ncc(N4CCOCC4)nc3c2)c1 [GSK1535721] | 0 | 16 | 0 | 0 | 5 | 1 | 0 | 1 | 16 | 14 |  |  |  |  |  |  | 
4 | Cc1cccc(Cn2ccn3c(=O)cc(N4CCOCC4)nc23)c1 [GSK2297542] | 0 | 61 | 0 | 0 | 0 | 0 | 22 | 0 | 13 | 0 |  |  |  |  |  |  | 
5 | CC(C)Oc1ccc2c(-c3ccnc(Nc4ccc(N5CCN(C)CC5)cc4)n3)cnn2n1 [GW696155] | 79 | 98.8 | 81 | 45 | 70 | 89 | 10 | 29 | 56 | 76 |  |  |  |  |  |  | 
6 | O=C1NC(=O)C(N2CCc3ccccc32)=C1c1cccc(Cl)c1 [SB-408010] | 31 | 26 | 0 | 19 | 16 | 54 | 0 | 1 | 21 | 0 |  |  |  |  |  |  | 
7 | O=c1cc(N2CCOCC2)nc2n(Cc3cccc(F)c3)ccn12 [GSK2297430] | 7 | 14 | 0 | 18 | 0 | 0 | 11 | 0 | 0 | 0 |  |  |  |  |  |  | 
8 | O=c1cc(N2CCOCC2)nc2n(Cc3cccc4ccccc34)ccn12 [GSK2333389] | 0 | 0 | 0 | 2 | 0 | 0 | 2 | 0 | 0 | 0 |  |  |  |  |  |  | 
9 | Fc1ccc(-c2nn3c(OCC(F)(F)F)cccc3c2-c2ccncc2)cc1 [GW514784] | 0 | 3 | 0 | 0 | 0 | 3 | 1 | 0 | 6 | 0 |  |  |  |  |  |  | 
10 | c1ccc(-c2n[nH]cc2-c2ccnc3ccccc23)nc1 [GW271431] | 0 | 18 | 8 | 19 | 0 | 0 | 44 | 0 | 50 | 0 |  |  |  |  |  |  | 
11 | O=C(Nc1n[nH]c2cc(-c3cccc(F)c3)ccc12)C1CC1 [SB-735464] | 37 | 5 | 0 | 12 | 16 | 0 | 4 | 0 | 6 | 40 |  |  |  |  |  |  | 
12 | Fc1ccc(-c2ncn(CCCN3CCOCC3)c2-c2ccccn2)cc1 [SB-211742] | 3 | 0 | 7 | 0 | 0 | 0 | 17 | 16 | 0 | 0 |  |  |  |  |  |  | 
13 | c1ccc(-c2cc(-c3c[nH]nc3-c3ccccn3)ccn2)cc1 [GW576604] | 0 | 0 | 8 | 0 | 0 | 2 | 6 | 0 | 16 | 0 |  |  |  |  |  |  | 
14 | COc1cc2ncn(-c3cc(OCc4sccc4Cl)c(C(N)=O)s3)c2cc1OC [GSK448459] | 3 | 21 | 0 | 0 | 0 | 0 | 23 | 0 | 0 | 0 |  |  |  |  |  |  | 
15 | COc1ccc(Nc2nccc(N3CCC(NC(=O)Nc4cc(C)ccc4C)C3)n2)cc1 (stereo not shown) [GSK1379741] | 0 | 7 | 0 | 0 | 100 | 9 | 0 | 0 | 0 | 0 |  |  |  |  |  |  | 
16 | O=c1cc(N2CCOCC2)nc2n(Cc3cccc(C(F)(F)F)c3)ccn12 [GSK2297543] | 0 | 0 | 0 | 0 | 0 | 0 | 27 | 0 | 0 | 0 |  |  |  |  |  |  | 
17 | Cc1cccc(-c2nc(Nc3ccc4ncsc4c3)c3ccccc3n2)n1 [GW867588] | 9 | 12 | 57 | 2 | 7 | 4 | 18 | 5 | 15 | 23 |  |  |  |  |  |  | 

Row | Structure (SMILES) | %Inh [1] [%] | %Inh [2] [%] | %Inh [3] [%] | %Inh [4] [%] | %Inh [5] [%] | %Inh [6] [%] | %Inh [7] [%] | %Inh [8] [%] | %Inh [9] [%] | %Inh [10] [%] | %Inh ([2]; 1 µM) | %Inh ([4]; 1 µM) | %Inh ([5]; 1 µM) | %Inh ([6]; 1 µM) | %Inh ([7]; 1 µM) | %Inh ([9]; 1 µM) | %Inh ([10]; 1 µM)
18 | N#Cc1c(N2CCOCC2)sc(-c2ccn[nH]2)c1-c1ccc(Cl)cc1 | 0 | 33 | 10 | 0 | 0 | 17 | 16 | 0 | 14 | 0 |  |  |  |  |  |  | 
19 | [2H]C([2H])(c1cccc(C(F)(F)F)c1C)n1ccn2c(=O)nc(N3CCOCC3)cc12 [GSK2336394] | 0 | 0 | 0 | 0 | 0 | 1 | 42 | 0 | 0 | 0 |  |  |  |  |  |  | 
20 | COc1cc2c(cc1OC[C@@H](O)CO)ncc1c3ccc(C#N)cc3[nH]c21 | 25 | 0 | 36 | 0 | 0 | 0 | 0 | 0 | 81 | 0 |  |  |  |  |  |  | 
21 | Fc1ccc(-c2ncn(CCCN3CCOCC3)c2-c2cccnc2)cc1 [SB-211743] | 0 | 0 | 0 | 1 | 0 | 0 | 32 | 17 | 0 | 0 |  |  |  |  |  |  | 
22 | CC(C)(CN)c1nc(-c2ccc(Cl)c(O)c2)c(-c2ccncc2)[nH]1.O=C(O)C(F)(F)F [SB-477794] | 0 |  | 52 |  |  |  |  | 0 |  |  | 18% and 0% | 59% and 62% | 86% and 87% | 42% and 20% | 13% and 28% | 62% and 75% | 2% and 16%
23 | Nc1nccc(-c2c(-c3ccc(F)cc3)ncn2C2CCN(CC(F)(F)F)CC2)n1 [SB-236560] | 6 | 0 | 0 | 0 | 26 | 0 | 0 | 0 | 21 | 0 |  |  |  |  |  |  | 
24 | COc1cc(Nc2nccc(N3CCC(NC(=O)c4cccc(NC(C)=O)c4)C3)n2)cc(OC)c1OC (stereo not shown) [GSK1379754] | 16 | 64 | 2 | 0 | 0 | 0 | 39 | 2 | 0 | 0 |  |  |  |  |  |  | 
25 | CC(=O)Nc1ccc(COc2ccc(Nc3ccnc4cc(-c5ccccn5)ccc34)cc2)cc1.Cl [GW440148] | 0 | 23 | 0 | 0 | 0 | 13 | 0 | 0 | 0 | 0 |  |  |  |  |  |  | 
26 | Cc1ccc(C(=O)NCC(N)=O)cc1-n1c(C)cc(OCc2ccc(F)cc2F)c(Br)c1=O | 21 | 10 | 10 | 10 | 15 | 0 | 20 | 0 | 0 | 0 |  |  |  |  |  |  | 
27 | O=C(NCCNc1ccnc(Nc2ccc(F)cc2)n1)Nc1ccccc1F [GSK1379880] | 2 | 4 | 0 | 0 | 48 | 3 | 26 | 55 | 0 | 0 |  |  |  |  |  |  | 
28 | COc1cc2c(cc1OCCN1CCN(C)CC1)ncc1c3ccc(C#N)cc3[nH]c21 | 0 | 10 | 25 | 0 | 0 | 11 | 8 | 0 | 90.6 | 0 |  |  |  |  |  |  | 
29 | O=C(NOCC1CC1)c1ccc(F)c(F)c1Nc1ccc(I)cc1Cl | 7 | 0 | 0 | 0 | 0 | 0 | 0 | 0 | 11 | 0 |  |  |  |  |  |  | 
30 | CN1c2ccc(NCc3ccc(F)cc3)cc2-c2c(cnn2C)S1(=O)=O | 0 | 0 | 0 | 0 | 0 | 0 | 8 | 67 | 0 | 0 |  |  |  |  |  |  | 
31 | NS(=O)(=O)CCc1cccc(Nc2nccc(-c3c(-c4cccc(NC(=O)c5c(F)cccc5F)c4)nn4ccccc34)n2)c1 [GSK336735] | 55 | 28 | 0 | 90.7 | 99.9 | 1 | 74 | 0 | 27 | 73 |  |  |  |  |  |  | 
32 | CN1c2ccc(CNc3ccc(F)cc3)cc2-c2c(cnn2C)S1(=O)=O | 0 | 0 | 0 | 0 | 0 | 0 | 27 | 0 | 0 | 0 |  |  |  |  |  |  | 
33 | Nc1nc(-c2ccc3c(N)n[nH]c3c2)cc(N2CCCC2)n1 [GSK2227430] | 0 | 8 | 0 | 0 | 0 | 0 | 0 | 0 | 0 | 0 |  |  |  |  |  |  | 
34 | NCC(NC(=O)c1cc(-c2cn[nH]c2)c(-c2ccnc3[nH]ccc23)s1)c1ccccc1.O=C(O)C(F)(F)F.O=C(O)C(F)(F)F (stereo not shown) [GSK1325775] | 37 | 46 | 79 | 0 | 0 | 9 | 0 | 66 | 78 | 91.9 |  |  |  |  |  |  | 

From publication PMC5540273 (PLoS ONE, 2017)
